# From PubChem BioAssay (NCATS)
# Inconclusive results are not listed. Entries that show only a call come without a potency. Activity calls are given as the source filed them. The call rests on the fitted dose curve; in most records, active means well fitted inhibition curve with a large enough effect; inconclusive means small, poorly fitted or top-dose-only effect; inactive means flat fitted curve, though single readings scatter.
# Tests used:
# AA1029 = assay: qHTS profiling for inhibitors of Plasmodium falciparum proliferation (AID 504749); further: nearly all actives have a fitted effect of over 60% in size; conditions: P. falciparum in erythrocytes, SYBR Green DNA, 72 h; series mostly up to 28.7 µM
# In short: (§1)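 Readout was DNA-dye fluorescence from lysed cultures, ex 485/em 535 nm. Parasitized red cells had grown 72 h with compound; data scaled between 0.29 uM artemisinin and DMSO wells and corrected using vehicle-only plates.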
# AS120 = assay: as above; conditions: P. falciparum in erythrocytes, SYBR Green DNA, 72 h; series mostly up to 28.7 µM
# In short: as §1
# CP194 = assay: as above; conditions: P. falciparum in erythrocytes, SYBR Green DNA, 72 h; series mostly up to 28.7 µM
# In short: as §1
# CP203 = assay: as above; conditions: P. falciparum in erythrocytes, SYBR Green DNA, 72 h; series mostly up to 28.7 µM
# In short: as §1
# CP211 = assay: as above; conditions: P. falciparum in erythrocytes, SYBR Green DNA, 72 h; series mostly up to 28.7 µM
# In short: as §1
# CP237 = assay: as above; conditions: P. falciparum in erythrocytes, SYBR Green DNA, 72 h; series mostly up to 28.7 µM
# In short: as §1
# CP268 = assay: as above; conditions: P. falciparum in erythrocytes, SYBR Green DNA, 72 h; series mostly up to 28.7 µM
# In short: as §1
# CP269 = assay: as above; conditions: P. falciparum in erythrocytes, SYBR Green DNA, 72 h; series mostly up to 28.7 µM
# In short: as §1
# CP305 = assay: as above; conditions: P. falciparum in erythrocytes, SYBR Green DNA, 72 h; series mostly up to 28.7 µM
# In short: as §1
# CP329 = assay: as above; conditions: P. falciparum in erythrocytes, SYBR Green DNA, 72 h; series mostly up to 28.7 µM
# In short: as §1
# FAB9 = assay: as above; conditions: P. falciparum in erythrocytes, SYBR Green DNA, 72 h; series mostly up to 28.7 µM
# In short: as §1
# JCK = assay: as above; conditions: P. falciparum in erythrocytes, SYBR Green DNA, 72 h; series mostly up to 28.7 µM
# In short: as §1
# N140 = assay: as above; conditions: P. falciparum in erythrocytes, SYBR Green DNA, 72 h; series mostly up to 28.7 µM
# In short: as §1
# PAD = assay: as above; conditions: P. falciparum in erythrocytes, SYBR Green DNA, 72 h; series mostly up to 28.7 µM
# In short: as §1
# PC15 = assay: as above; conditions: P. falciparum in erythrocytes, SYBR Green DNA, 72 h; series mostly up to 28.7 µM
# In short: as §1
# SC27B = assay: as above; conditions: P. falciparum in erythrocytes, SYBR Green DNA, 72 h; series mostly up to 28.7 µM
# In short: as §1
# TAB113 = assay: as above; conditions: P. falciparum in erythrocytes, SYBR Green DNA, 72 h; series mostly up to 28.7 µM
# In short: as §1
# TAB165 = assay: as above; conditions: P. falciparum in erythrocytes, SYBR Green DNA, 72 h; series mostly up to 28.7 µM
# In short: as §1
# [1] = biological target: Luciferin 4-monooxygenase (Photinus pyralis) (UniProt P08659); assay: Biochemical firefly luciferase enzyme assay for NPC (AID 624030); further: nearly all actives have a fitted effect of over 70% in size
# In short: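 Purified P. pyralis luciferase at 10 nM in 50 mM Tris Acetate (final), luminescence read within 5 minutes of enzyme addition to compounds. Activity normalised to PTC124 versus DMSO; concentration-response curves classed by r2, magnitude and activity.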
# TAB109 = assay: qHTS profiling for inhibitors of Plasmodium falciparum proliferation (AID 504749); further: nearly all actives have a fitted effect of over 60% in size; conditions: P. falciparum in erythrocytes, SYBR Green DNA, 72 h; series mostly up to 28.7 µM
# In short: as §1
# Potency means the concentration at half of the fitted maximal effect.
# Chain of Luciferin 4-monooxygenase (Photinus pyralis) (P08659 whole entry, looked up): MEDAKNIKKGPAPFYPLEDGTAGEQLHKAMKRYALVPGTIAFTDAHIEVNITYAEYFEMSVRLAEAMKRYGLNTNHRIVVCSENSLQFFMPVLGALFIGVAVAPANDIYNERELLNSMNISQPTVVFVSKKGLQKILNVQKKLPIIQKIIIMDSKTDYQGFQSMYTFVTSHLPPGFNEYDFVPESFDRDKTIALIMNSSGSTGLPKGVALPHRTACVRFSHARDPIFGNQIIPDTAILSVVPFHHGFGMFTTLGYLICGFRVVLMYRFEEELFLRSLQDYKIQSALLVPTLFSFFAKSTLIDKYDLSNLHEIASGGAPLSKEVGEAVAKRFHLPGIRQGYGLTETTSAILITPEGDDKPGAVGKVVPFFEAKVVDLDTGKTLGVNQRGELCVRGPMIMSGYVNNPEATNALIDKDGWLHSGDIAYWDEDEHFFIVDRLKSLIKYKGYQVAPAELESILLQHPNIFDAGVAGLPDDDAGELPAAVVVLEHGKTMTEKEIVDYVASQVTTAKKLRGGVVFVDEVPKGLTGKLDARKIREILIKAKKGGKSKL
Compound,Potency (AA1029),Potency (AS120),Potency (CP194),Potency (CP203),Potency (CP211),Potency (CP237),Potency (CP268),Potency (CP269),Potency (CP305),Potency (CP329),Potency (FAB9),Potency (JCK),Potency (N140),Potency (PAD),Potency (PC15),Potency (SC27B),Potency (TAB113),Potency (TAB165),Potency [1],Potency (TAB109)
CC(=O)N[C@H]1[C@H](O[C@@H]2c3ccc(c(Cl)c3)Oc3cc4cc(c3O[C@@H]3O[C@H](CO)[C@@H](O)[C@H](O)C3C)Oc3ccc(cc3Cl)C[C@H]3NC(=O)[C@@H](N)c5ccc(O)c(c5)Oc5cc(O)cc(c5)[C@H](NC3=O)C(=O)N[C@H]4C(=O)N[C@H]3C(=O)N[C@@H]2C(=O)N[C@@H](C(=O)O)c2cc(O)cc(O[C@H]4O[C@H](CO)[C@@H](O)C(O)[C@@H]4O)c2-c2cc3ccc2O)O[C@H](CO)[C@@H](O)[C@@H]1O (stereo not given in full),inactive,inactive,inactive,inactive,inactive,inactive,inactive,inactive,inactive,inactive,inactive,inactive,inactive,inactive,inactive,inactive,inactive,inactive,,
NC[C@@H]1O[C@H](OC2[C@@H](CO)O[C@@H](OC3[C@H](O)[C@H](N)C[C@H](N)[C@H]3OC3O[C@H](CO)[C@@H](O)[C@H](O)[C@@H]3N)[C@H]2O)C(N)[C@H](O)[C@@H]1O (stereo not given in full),inactive,inactive,inactive,inactive,inactive,inactive,inactive,inactive,inactive,inactive,inactive,inactive,inactive,inactive,inactive,inactive,inactive,inactive,inactive,inactive
C[C@H]1OC(OC2C(O)[C@@H](O)C(OC3C(O)[C@@H](O)C(O)O[C@@H]3CO)O[C@@H]2CO)[C@H](O)C(O)C1N[C@H]1C=C(CO)[C@@H](O)[C@H](O)C1O (stereo not given in full),inactive,inactive,inactive,inactive,inactive,inactive,inactive,inactive,inactive,inactive,inactive,inactive,inactive,inactive,inactive,inactive,inactive,inactive,inactive,inactive
CC1OC(OCC2OC(Oc3c(-c4ccc(OCCO)c(OCCO)c4)oc4cc(OCCO)cc(O)c4c3=O)C(O)C(O)C2O)[C@@H](O)C(O)C1O (stereo not given in full),inactive,inactive,inactive,inactive,inactive,inactive,inactive,inactive,inactive,inactive,inactive,inactive,inactive,inactive,inactive,inactive,inactive,inactive,inactive,inactive
OCC1O[C@H](O[C@H]2C(O)C(O)C(O)O[C@@H]2CO)C(O)C(O)C1O (stereo not given in full),inactive,inactive,inactive,inactive,inactive,inactive,inactive,inactive,inactive,inactive,inactive,inactive,inactive,inactive,inactive,inactive,inactive,inactive,inactive,inactive
OC[C@@H]1O[C@](CO)(O[C@H]2O[C@H](CO)[C@@H](O)[C@H](O)[C@H]2O)[C@H](O)[C@H]1O,inactive,inactive,inactive,inactive,inactive,inactive,inactive,inactive,inactive,inactive,inactive,inactive,inactive,inactive,inactive,inactive,inactive,inactive,inactive,inactive
CCCCCCCCCCCCCCCC(=O)OCC(COP(=O)(O)OCC[N+](C)(C)C)OC(=O)CCCCCCCCCCCCCCC (stereo not given),inactive,inactive,inactive,inactive,inactive,inactive,inactive,inactive,inactive,inactive,inactive,inactive,inactive,inactive,inactive,inactive,inactive,inactive,inactive,inactive
CO[C@H]1OC2O[C@@]3(C)CC[C@H]4[C@H](C)CC[C@@H]([C@H]1C)[C@@]24OO3 (stereo not given in full),31.6 nM (active),22.4 nM (active),60.1 nM (active),30.1 nM (active),75.7 nM (active),15.8 nM (active),21.3 nM (active),21.3 nM (active),15.1 nM (active),60.1 nM (active),22.4 nM (active),12600 nM (active),12.6 nM (active),20 nM (active),11.2 nM (active),14.1 nM (active),11.2 nM (active),22.4 nM (active),inactive,12.6 nM (active)
CC1(C)C2CC[C@]1(C)[C@@H](O)C2,inactive,inactive,inactive,inactive,inactive,inactive,inactive,inactive,inactive,inactive,inactive,inactive,inactive,inactive,inactive,inactive,inactive,inactive,inactive,inactive
O=C(O)Cc1sc(-c2ccc(Cl)cc2)nc1-c1ccccc1,inactive,inactive,inactive,inactive,inactive,inactive,inactive,inactive,inactive,inactive,inactive,inactive,inactive,inactive,inactive,inactive,inactive,inactive,25600 nM (active),inactive
C=C[C@@]1(C)C[C@H](OC(=O)CSC(C)(C)CNC(=O)[C@@H](N)C(C)C)[C@@]2(C)C(C)CC[C@@]3(CCC(=O)[C@@H]32)[C@H](C)[C@H]1O (stereo not given in full),1580 nM (active),3550 nM (active),1900 nM (active),1070 nM (active),675 nM (active),1410 nM (active),3010 nM (active),1070 nM (active),379 nM (active),601 nM (active),,,1410 nM (active),4470 nM (active),,5620 nM (active),5620 nM (active),4470 nM (active),inactive,891 nM (active)
CO[C@H]1C[C@@H]2CC[C@@H](C)[C@@](O)(O2)C(=O)C(=O)N2CCCC[C@H]2C(=O)O[C@H]([C@H](C)C[C@@H]2CC[C@@H](O)[C@H](OC)C2)CC(=O)[C@H](C)/C=C(\C)[C@@H](O)[C@@H](OC)C(=O)[C@H](C)C[C@H](C)/C=C/C=C/C=C/1C,2510 nM (active),1780 nM (active),3380 nM (active),1690 nM (active),4260 nM (active),5010 nM (active),4780 nM (active),4260 nM (active),6750 nM (active),4260 nM (active),,10000 nM (active),1580 nM (active),1000 nM (active),3980 nM (active),2510 nM (active),2510 nM (active),1780 nM (active),inactive,2240 nM (active)
NC(CSSCC(N)C(=O)O)C(=O)O (stereo not given),inactive,inactive,inactive,inactive,inactive,inactive,inactive,inactive,inactive,inactive,inactive,inactive,inactive,inactive,inactive,inactive,inactive,inactive,inactive,inactive
NCCCCC(N)C(=O)O (stereo not given),inactive,inactive,inactive,inactive,inactive,inactive,inactive,inactive,inactive,inactive,inactive,inactive,inactive,inactive,inactive,inactive,inactive,inactive,inactive,inactive
Nc1nc(F)nc2c1ncn2[C@@H]1O[C@H](CO)[C@@H](O)[C@H]1O,inactive,inactive,inactive,inactive,inactive,inactive,inactive,inactive,,inactive,inactive,inactive,inactive,inactive,inactive,inactive,inactive,inactive,inactive,inactive
CC[C@@]1(O)CC2CN(CCc3c([nH]c4ccccc34)[C@](C(=O)OC)(c3cc4c(cc3OC)N(C)C3[C@@](O)(C(=O)OC)C(OC(C)=O)[C@]5(CC)C=CCN6CC[C@@]43C65)C2)C1 (stereo not given in full),3160 nM (active),2820 nM (active),3790 nM (active),3010 nM (active),2690 nM (active),794 nM (active),,3010 nM (active),3790 nM (active),3010 nM (active),,6310 nM (active),3550 nM (active),2240 nM (active),,2820 nM (active),3980 nM (active),3550 nM (active),inactive,3160 nM (active)
OCC1OC(O)C(O)C(O)C1O (stereo not given),inactive,inactive,inactive,inactive,inactive,inactive,inactive,,inactive,inactive,inactive,inactive,inactive,inactive,inactive,inactive,inactive,inactive,inactive,inactive
CC(C)C(=O)OCC(=O)[C@@]12OC(C3CCCCC3)O[C@@H]1CC1C3CCC4=CC(=O)C=C[C@]4(C)C3[C@@H](O)C[C@@]12C (stereo not given in full),891 nM (active),794 nM (active),,,1350 nM (active),1410 nM (active),,,849 nM (active),,2000 nM (active),2510 nM (active),794 nM (active),1000 nM (active),1580 nM (active),1260 nM (active),1120 nM (active),891 nM (active),inactive,708 nM (active)
O=C(O)c1ccc(N[C@@H]2OC[C@@H](O)[C@@H](O)[C@@H]2O)cc1,inactive,inactive,inactive,inactive,inactive,inactive,inactive,inactive,inactive,inactive,inactive,inactive,inactive,inactive,inactive,inactive,inactive,inactive,inactive,inactive
COc1ccc2cc1Oc1cc3c(cc1OC)CC[N+](C)(C)C3Cc1ccc(cc1)Oc1c(OC)c(OC)cc3c1C(C2)[N+](C)(C)CC3 (stereo not given),inactive,inactive,inactive,inactive,inactive,inactive,inactive,inactive,inactive,inactive,inactive,inactive,inactive,inactive,inactive,inactive,inactive,inactive,inactive,inactive
CC(=O)C1(O)Cc2c(O)c3c(c(O)c2C(OC2CC(N)C(O)C(C)O2)C1)C(=O)c1c(O)cccc1C3=O (stereo not given),5010 nM (active),4470 nM (active),12000 nM (active),,9530 nM (active),2820 nM (active),,15100 nM (active),,12000 nM (active),11200 nM (active),12600 nM (active),7080 nM (active),10000 nM (active),11200 nM (active),4470 nM (active),6310 nM (active),4470 nM (active),,5620 nM (active)
